# NPR1 activator = GC-A (human) enzyme activation; HEK293 GC-A cells, cGMP TR-FRET, EC30 ANP; 0% at EC30 ANP, 100% saturating ANP; activation, % at 10 µM; 0.14% of 370,000 active; in the data active means activation above about 40%
# PfG6PD inh = PfG6PD (Plasmodium falciparum) enzyme inhibition; PfGluPho enzyme, NADPH resazurin-diaphorase fluorescence; inhibition, % at 20 µM; 0.78% of 350,000 active; AID 504690;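 active means inhibition reaching at least a set limit at 20 µM in the primary screen, cut at about 59% in these data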;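 further: 0% = DMSO wells with substrate and 100% = DMSO wells lacking glucose-6-phosphate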
# GC-B act = GC-B (human) receptor activation. HEK293-GC-B cells, CNP EC30, cGMP TR-FRET; 0% at EC30 CNP, 100% saturating CNP. activation, % at 10 µM. 0.11% of 370,000 active. AID 1920062;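 active means activation at 10 µM reaching about 35% in either raw or pattern-adjusted values, limit read from the data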
# A3A deaminase = blocks human APOBEC3A ssDNA deamination. P31941. recombinant A3A, FAM/TAMRA ssDNA deamination fluorescence. inhibition, % at 20 µM. 0.41% of 330,000 active. AID 493011;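 active means at least 40% inhibition at 20 µM here, with at most 30% in a related deaminase screen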;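 further: plate controls were A3A with DMSO for no effect and wells lacking A3A enzyme for full effect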
# APOBEC3G inh = APOBEC3G (human) deaminase inhibition | recombinant A3G, ssDNA deamination FAM/TAMRA fluorescence | inhibition, % at 20 µM | AID 493012 | 0.28% of 330,000 active;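 active means inhibition of at least 40% at 20 µM, with no more than 30% in the related APOBEC3A deaminase screen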;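 further: plate controls were DMSO wells with A3G for no effect and wells lacking A3G enzyme for full effect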
# Neddylation inh = inhibitors of human cullin neddylation; P61081+Q13564; inhibition, % at 25 µM; TR-FRET cullin neddylation, biochemical; 0.58% of 360,000 active; in the data active means inhibition above about 36%
# The depositor's hits bear a star; · = not tested or not shown; ! = repeats disagree. The list is not random: actives were taken first. Their share in the collection is about 2%.
SMILES,NPR1 activator,PfG6PD inh,GC-B act,A3A deaminase,APOBEC3G inh,Neddylation inh
O=C1c2ccccc2NC(c2ccc(O)c(O)c2)N1c1ccccc1Cl (configuration not stated),-1,-17,-2,-3,-6,50*
COc1ccc(NS(=O)(=O)c2cc(C)ccc2OC)cc1OC,2,-13,-4,-6,-8,-1
CC(=O)c1ccc(-c2ccc(C(=O)N(C)Cc3nc4ccccc4c(=O)[nH]3)o2)cc1,0,18,1,1,-2,73*
C/C(Cl)=C/Cn1c(NCCN(C)C)nc2c1c(=O)n(C)c(=O)n2C,0,-19,0,-1,-1,0
CC(=Nc1ccccc1)c1sc2ccccc2c1O,-5,8,0,-2,-1,44*
COc1cccc(-c2c(C(=O)N/N=C/c3cccs3)nnn2-c2nonc2N)c1,·,59*,·,4,-3,-14
O=S(=O)(CC1NCc2ccccc21)NCc1ccc(F)cc1 (configuration not stated),-1,·,-1,·,·,·
COc1ccc(NC(=O)NNC(=O)c2cc(C3CC3)nc3ccccc23)c(OC)c1,-1,4,-8,-4,-6,4
O=c1n(Cc2ccc(Cl)cc2)c2sc3c(c2c2ncnn12)CCCC3,34,7,49*,-3,-6,-1
CC1=Nn2c(nnc2-c2n[nH]c3c2CCC3)SC1,1,-1,3,5,3,-10
COc1ccc(-c2nc3ccccc3n2Cc2ccccc2)cc1,37,1,39*,0,-1,15
COC(=O)[C@]12C[C@H](CC(=O)NCCCN3CCCC3=O)C(=O)N(Cc3ccco3)C1=C[C@H](C(C)C)O[C@@H]2C1CC1,-2,·,-1,·,·,·
CCn1c(=N)n(CC(O)c2ccco2)c2ccccc21 (configuration not stated),-2,1,-9,3,-1,11
COc1ccc(/C=N/NC(=O)c2[nH]c3ccc(Cl)cc3c2-c2ccccc2)c(C(=O)O)c1OC,2,-48,-6,-3,-9,42*
CCc1ccc2[nH]c3nc(C)cc(C)c3c(=O)c2c1,41*,46,37*,2,-3,-98
O=C(CCc1[nH]c2ccccc2c1Sc1ccccc1)NCCO,43*,2,16,-4,0,7
C=CCN(CC#CC1=CCCCC1)Cc1ccccc1,2,·,1,·,·,·
CCCCOCCCNC(=O)C[C@H]1C[C@@]2(C(=O)OC)C(=C[C@H](C(C)(C)C)O[C@@H]2C)N(Cc2ccc(Cl)cc2Cl)C1=O,-9,·,-10,·,·,·
Cc1csc(NC(=O)CSCC(=O)O)c1-c1nc2ccccc2s1,4,-20,1,0,-1,44*
COCCn1c(SCC(=O)Nc2ccccc2F)nc2c([nH]c3ccccc32)c1=O,55*,1,2,-2,-5,13
Cc1ccc(C(=O)NCC(c2ccc(F)cc2)N2CCOCC2)cc1 (configuration not stated),-6,-20,-8,-7,-4,3
CCCCNS(=O)(=O)/C=C/c1ccc(F)cc1CNC(=O)OC(C)(C)C,-1,·,0,·,·,·
CC1(C)C=Cc2ccc(O)c(C(=O)/C=C/c3ccccc3)c2O1,-4,·,-6,·,·,·
COC(=O)C1=C(C)NC(C)=C(C(=O)OC)C1c1ccccc1[N+](=O)[O-],-2,75*,-15,-1,-7,15
COC(=O)c1ccc2nc(-c3ccccc3)c(Cc3ccc(C)cc3)n2c1,30,·,39*,·,·,·
SMILES,NPR1 activator,PfG6PD inh,GC-B act,A3A deaminase,APOBEC3G inh,Neddylation inh
Nc1cc(S(=O)(=O)O)cc2ccc(S(=O)(=O)O)cc12,2,51,2,·,·,44*
Cc1ccccc1CS(=O)(=O)Cc1ccc(C(=O)Nc2ccc(F)cc2)o1,-2,·,5,·,·,·
O=[N+]([O-])c1ccc(/C=N/n2c(-c3ccccc3)n[nH]c2=S)cc1,-1,19,-3,-3,36,-32
Oc1c(Br)cc(Br)cc1/C=N/c1nc2c(s1)CCCC2,·,80*,·,-3,-3,12
O=[N+]([O-])c1ccc(SNc2ccccc2)c([N+](=O)[O-])c1,-3,26,-2,·,·,-36
COc1cc(C(=O)Nc2ccc3oc(-c4cccnc4)nc3c2)cc(OC)c1OC,7,5,-1,-3,-11,26
C[C@H]1[C@@H](OC(=O)Nc2ccc(C(F)(F)F)cc2)CC[C@@]23CCCN2C(=O)CCC[C@@H]13,-8,·,0,·,·,·
CCCC#Cc1ccc(CC[C@H]2O[C@H]3CC[C@H](CO)O[C@H]3C[C@H]2NC(=O)CN2CCOCC2)cc1,5,·,0,·,·,·
COc1ccc(-c2cc3ccccc3n2CC(O)CNC(CO)(CO)CO)cc1 (configuration not stated),4,-7,-3,-3,-5,45*
Cc1c(C(=O)OC(C)C(=O)N(C)Cc2ccccc2)oc2ccccc12 (configuration not stated),-2,2,-3,-2,-4,11
COc1ccc(-c2cc(C(F)(F)F)nc(S(=O)(=O)CCCC(=O)Nc3cc(C)on3)n2)cc1OC,13,-3,-2,·,·,·
CCS(=O)(=O)c1ncc(Cl)c(C(=O)Nc2ccc(S(=O)(=O)N(C)c3ccccc3)cc2)n1,62*,44,41*,2,3,-12
CCN(CC)C(=O)CN1C(=O)C2CCCCN2C(=O)c2ccccc21 (configuration not stated),-1,·,-3,·,·,·
CN(C)C(=O)COC(=O)/C=C/c1cn(-c2ccccc2)nc1-c1cccs1,-6,-2,-1,6,-10,41*
CN1CCc2cc3c(c4c2[C@H]1[C@H](O)c1ccccc1-4)OCO3,1,52,-13,13,16,4
Cc1ccc(NC(=O)c2ccc(S(=O)(=O)N3CCC(C)CC3)cc2)cc1,2,1,5,5,-4,5
O=C(CSc1nnc2ccc(-c3ccc(F)cc3)nn12)NCC1CCCO1 (configuration not stated),2,-1,-1,0,-7,40*
O=C(O)c1ccc(S(=O)(=O)/N=C2\C=C(Nc3ccccc3F)C(=O)c3ccccc32)cc1,2,93*,-4,1,-8,-48
COc1ccc(OC)c(S(=O)(=O)N2CCCCC2C(=O)N2CCCN(C)CC2)c1 (configuration not stated),1,·,-2,·,·,·
O=C(Nc1ccc(F)cc1)c1nc(S(=O)(=O)Cc2ccccc2)ncc1Cl,42*,18,14,-4,-5,-3
O=C1OCCC1Sc1nnc(-c2cccc(Br)c2)o1 (configuration not stated),60*,-2,37*,-1,-1,-11
Cc1ccccc1-n1c(N)c(C(=O)Nc2ccc(F)cc2)sc1=S,0,34,7,2,-12,0
O=C(CC1CCCC1)N1CC[C@H]2[C@H](CCCN2Cc2ccc(F)cc2)C1,2,·,1,·,·,·

# Screens: PubChem BioAssay, Sanford-Burnham Center for Chemical Genomics
